High-throughput results deposited in PubChem BioAssay by National Center for Advancing Translational Sciences (NCATS).
IL1B secr inh = inhibitors of inflammasome signaling (IL-1 beta secretion); THP-1 LPS/ATP IL-1B secretion, AlphaLISA, 16 h; active compounds read low; activity change, % at 57.5 µM; 360,000 tested, 4.7% active; in the data active = activity change below about -50%; inconclusive = mostly about -30% to -49%
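Secreted IL-1B measured by AlphaLISA bead assay after 16 h compound exposure of THP-1 cells; compounds (final up to 57.5 uM) added 1 h before LPS (250 ng/mL) and ATP (1.25 mM) stimulation; lower signal means less secretion.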
LDHA inh = inhibitors of human lactate dehydrogenase A. activity change, % (values are at about 110 or 230 µM). AID 1347041. P00338. purified LDHA, NADH/diaphorase-resazurin fluorescence; active compounds read low. 480,000 tested, 0.15% active; in the data active = activity change below about -30%; inconclusive = mostly about -25% to -30%;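 also: plate controls were DMSO wells for no effect and wells without enzyme for full effect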
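Resorufin fluorescence (ex540/em590), read at 0 and 20 min after diaphorase/resazurin addition, reports the NADH left after a 5 min room-temperature reaction of 2 nM human LDH5 with 0.06 mM NADH and 0.2 mM pyruvate.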
TDP1 cell CPT = DT40-hTDP1 cell growth loss with CPT. chicken DT40 Tdp1-/-;hTDP1 cells + 20 nM CPT, ATP luminescence, 48 h. Potency, µM (titrated, usually from 46.2 µM), without a hit: at the top dose activity change, negative = growth inhibition, actives largely listed as inhibitors. 420,000 tested, 12% active; also: potency is read from the fitted curve at half-maximal effect; nearly all actives have a fitted effect of over 55% in size
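Cell growth measured by CellTiter-Glo luminescence after a minimum 48 h, 37 C compound exposure with 20 nM CPT in Tdp1-knockout DT40 cells stably expressing hTDP1, seeded 400/well; qHTS titration format.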
RORg inh = ROR gamma (mouse) transcription inhibition | Drosophila S2 Gal4-RORgamma UAS-luciferase reporter, 20 h | Potency, µM (titrated, usually from 53.6 µM), for the others: at the highest dose activity change, negative = inhibition, actives largely listed as inhibitors | 310,000 tested, 5.4% active | AID 2551; also: potency is read from the fitted curve at half-maximal effect; nearly all actives have a fitted effect of over 60% in size
Target sequence (P51450 whole entry, looked up, the tested form may be a part): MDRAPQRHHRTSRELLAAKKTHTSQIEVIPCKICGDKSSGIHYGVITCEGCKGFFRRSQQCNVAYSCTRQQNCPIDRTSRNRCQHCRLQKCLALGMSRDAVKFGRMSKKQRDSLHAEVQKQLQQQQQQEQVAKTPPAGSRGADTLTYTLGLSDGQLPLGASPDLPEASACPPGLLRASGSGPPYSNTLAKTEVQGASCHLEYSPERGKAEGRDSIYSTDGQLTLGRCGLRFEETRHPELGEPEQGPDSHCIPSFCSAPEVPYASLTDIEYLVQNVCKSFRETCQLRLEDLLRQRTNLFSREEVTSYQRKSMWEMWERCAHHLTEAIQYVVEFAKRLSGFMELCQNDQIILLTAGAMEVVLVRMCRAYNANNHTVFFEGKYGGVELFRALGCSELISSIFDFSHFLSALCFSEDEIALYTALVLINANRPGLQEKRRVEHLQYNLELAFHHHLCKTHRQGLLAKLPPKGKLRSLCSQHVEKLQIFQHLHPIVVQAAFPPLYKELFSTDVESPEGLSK
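Schneider cells (Drosophila), stable Gal4 DBD–ROR gamma + UAS-luc; 1 hr cmpd preincubation; Cu2+ induction 700 uM final; 20 hr ambient; luminescence.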
Gal4-VP16 FLuc = counter-screen for ROR gamma inhibitors: Gal4-VP16 reporter; Drosophila S2 Gal4-VP16 UAS-luciferase, luminescence, 20 h; Potency, µM (titrated, usually from 53.6 µM), inactives show top-dose activity, negative = inhibition, most hits filed as inhibitors; 310,000 tested, 3.5% active; AID 2546;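 also: Gal4-VP16 expression switched on by copper sulfate through the metallothionein promoter; potency is read from the fitted curve at half-maximal effect; nearly all actives have a fitted effect of over 50% in size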
DT40 TDP1 no CPT = qHTS for Inhibitors of human tyrosyl-DNA phosphodiesterase 1 (TDP1): qHTS in cells in absence of CPT; DT40 Tdp1-/- hTDP1 cells, no CPT, ATP luminescence, 48 h; Potency, µM (doses to about 46.2 µM), for inactives: at the highest dose activity change, negative = growth inhibition, hits mostly inhibitors; 420,000 tested, 15% active; also: potency is read from the fitted curve at half-maximal effect; nearly all actives have a fitted effect of over 55% in size
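Cells were dispensed at 400 per well, compounds added by pin tool, plates incubated ≥48 hr at 37 °C, then CellTiter-Glo added for 30 min at room temperature before luminescence reading. Line: DT40 Tdp1-/- complemented with hTDP1; camptothecin omitted.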
An asterisk follows results filed as active; ? = inconclusive; · = not tested or not shown; ! = not active in a repeat; [ ] = dose if it differs, or a comment. Rows were chosen to be rich in hits. Some 18% of all compounds tested hit in one or more screens of this group. Unless noted, calls follow the shape of the dose curve; as a rule, active = well fitted curve in the direction sought with a large enough effect; inconclusive = small, poorly fitted or top-dose-only effect, or another doubt; inactive = no such curve, though single readings can be large; an effect the other way counts as inactive or inconclusive. Unless noted, % is scaled to controls: 0 for no effect and ±100 for the full control effect.

SMILES	IL1B secr inh	LDHA inh	TDP1 cell CPT	RORg inh	Gal4-VP16 FLuc	DT40 TDP1 no CPT
Nc1c(Br)cc2c3c(cccc13)-c1ccccc1-2	-18	26	8.2µM*	·	·	5.2µM*
COc1ccc(S(=O)(=O)N2Cc3ccccc3-n3nncc3C2)cc1	33	-2	16µM*	·	·	15µM*
COC(=O)C1=C(c2cc3ccccc3s2)C[C@@H]2CC[C@H]1N2C(=O)N1CCOCC1	30	3	9.2µM*	·	·	7.3µM*
c1ccc2c(c1)-c1cccc3cccc-2c13	-15	-9	-14%	23%	-23%	-19%
CNc1ccccc1C(=O)O	·	·	-9%	-21%	-4%	1%
COCCN1CCC(O)C2CCCCC21 (stereo unspecified)	·	0	·	·	·	·
COc1cc2c(cc1O)C[C@H]1NCCc3cc4c(c-2c31)OCO4	-26	16	18µM*	10µM*	?	23µM*
C[C@]12CCC3C(CC[C@H]4CC(O)CC[C@]34C)C1CC/C2=N/NC(=O)c1ccncc1 (stereo partly specified)	46	-5	26µM*	-14%	-5%	23µM*
c1cn(C2CCCNC2)cn1 (stereo unspecified)	·	6	·	·	·	·
COc1cccc(C2SCC(=O)Nc3c2c(C)nn3C)c1OC (stereo unspecified)	·	6	·	·	·	·
Cc1ccc(-n2nnnc2C2(N)CCCCC2)cc1	·	3	·	·	·	·
Cc1ccc(C(=O)Nc2ccncc2)cc1S(=O)(=O)N1CCCCC1	32	-7	23µM*	·	·	18µM*
NCC(=O)c1ccccc1	6	-12	?	-37%	-3%	0%
CCOC(=O)c1c(-n2c(C)cc(/C=C3/C(=O)NC(=O)N(CC)C3=O)c2C)sc2c1CCCC2	6	-5	16µM*	·	·	?
COC(=O)C1=C(c2ccc(OC)c(OC)c2)C[C@@H]2CC[C@H]1N2C(=O)NCCc1ccccc1	25	1	-27%	·	·	?
CN(C)CCC(=O)c1ccccc1	·	-6	·	·	·	·
S=C(S)N1CCCC1	5	-5	0.06µM*	?	0.32µM*	0.053µM*
O[C@@H]1CCCC[C@@H]1N1CCC(c2ccccc2)CC1	·	·	-3%	·	·	8%
Cc1ccc(-n2c(C)nc3ccccc3c2=O)c(C)c1	7	-14	?	-3%	-22%	16µM*
CCN1C[C@@]2(COC)C3[C@@H](OC)C4[C@@H]1[C@@]3(C1C[C@@]3(O)[C@H](OC(=O)c5ccccc5)C1[C@]4(OC(C)=O)[C@@H](O)[C@@H]3OC)[C@@H](OC)C[C@H]2O (stereo partly specified)	·	·	-4%	0%	-1%	16%
Cc1cc(C(=O)C(C)(C)NO)ccc1Cl	·	-6	·	·	·	·
c1ccc(P(c2ccccc2)c2ccccc2)cc1	·	·	·	-22%	-11%	·
CC(=O)OCC1=C(C(=O)O)N2C(=O)C(NC(=O)CCCC(N)C(=O)O)C2SC1 (stereo unspecified)	·	·	?	2%	2%	-23%
C=CCCC#N	·	·	·	-8%	-13%	·
O=C(O)c1ccccc1Nc1cccc(C(F)(F)F)c1	24	-5	12µM*!	41%	?	15µM*
SMILES	IL1B secr inh	LDHA inh	TDP1 cell CPT	RORg inh	Gal4-VP16 FLuc	DT40 TDP1 no CPT
OC(c1ccccc1)(c1ccc(Cl)cc1)C1CN2CCC1CC2 (stereo unspecified)	-70*	-3	16µM*	?	-13%	18µM*
ClCC1C(CCl)C2(Cl)C(Cl)=C(Cl)C1(Cl)C2(Cl)Cl (stereo unspecified)	·	·	·	-12%	-7%	·
O=C(CCN1CC1)OCCOC(=O)CCN1CC1	-3	-10	5.2µM*	·	·	4.6µM*
COc1ccc(NC(=O)CCn2cnc3onc(-c4ccc(F)cc4)c3c2=O)cc1OC	·	-7	2.9µM*	·	·	2.9µM*
O=C(NCc1ccccc1)C(=O)NCC1OCCN1S(=O)(=O)c1ccc([N+](=O)[O-])cc1 (stereo unspecified)	24	2	?	20%	19%	?
CC(=Nc1ccccc1N)c1c(O)n(C)c(=O)n(C)c1=O	-6	4	-13%	-2%	5%	-16%
CN1C(=O)/C(=C/c2cccn2-c2ccc3ccccc3c2)C(=O)NC1=S	-117*	9	3.3µM*	13µM*	-88%	5.2µM*
Cc1ccccc1NC(=O)c1cc(-c2ccccc2)n(CCCN2CCOCC2)c1C	-5	4	-2%	-6%	0%	0%
CC(=NCCc1c[nH]c2ccccc12)c1c(O)n(Cc2ccccc2)c(=O)[nH]c1=O	?	-3	7.3µM*	22%	-26%	8.2µM*
Cc1cc(C)cc(N2C(=O)NC(=O)/C(=C\c3cccn3-c3ccccc3)C2=O)c1	-99*	-5	?	-14%[10 µM]	?	?
COC(=O)C1=C(c2ccc(OC(F)(F)F)cc2)C[C@@H]2CC[C@H]1N2C(=O)NC1Cc2ccccc2C1	-23	6	23µM*	·	·	?
Cc1ccc(C(=O)Nc2cccc3cnccc23)cc1S(=O)(=O)N1CCCCC1	·	70	·	·	·	·
O=C1Nc2ccc(Cl)cc2C(c2ccccc2Cl)=NC1O (stereo unspecified)	·	·	?	27%	-5%	-95%
Cc1cc(C)cc(-n2c(=O)[nH]c3ccccc3c2=O)c1	·	0	18µM*	·	·	?
COc1ccc(-c2nnc3n2N(C(C)=O)C(c2ccc(Cl)c(Cl)c2)=C(C(C)=O)S3)cc1	·	-11	3.3µM*	·	·	4.1µM*
Cl/C=C/CCl	·	·	·	0%	-1%	·
Cc1cccc(CN2CCN(Cc3ccccc3F)CC2)c1	·	-10	·	·	·	·
O=C(/C=C/c1ccc2c(c1)OCO2)c1c(O)n(CCc2ccccc2)c(=O)[nH]c1=O	-5	-6	?	5%	1%	?
CC(=O)OC1CC2C(C)(C)C(O)C=C[C@@]2(C)C2CC[C@]3(C)C(=CC(=O)OC3c3ccoc3)[C@]12C (stereo partly specified)	·	·	-3%	-12%	-7%	-27%
CCC(CN)c1ccccc1 (stereo unspecified)	·	-3	·	·	·	·
